Assay results published in the supplement of paper PMC7366291.
Structures can show the parent of a compound that is named as a salt.

The compounds below were run on Danio rerio Tg(wt1b:EGFP) embryo, pronephros (assay: fraction of imaged embryos annotated as normal kidney; higher = less nephrotoxic; extreme values may be limits of the assay). Details: 25 µM; exposure: 24-48 hpf.
How it was run: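 From 24 to 48 hpf at 28.5°C, dechorionated Tg(wt1b:EGFP) zebrafish embryos in 12-well plates were kept in 5 mM HEPES-buffered E3 with 0.003% PTU, 0.5% DMSO and 25 μM compound. Pronephroi were imaged by widefield fluorescence at 470 nm and judged by eye from maximum projections. Reported is the proportion of embryos per treatment in the normal-kidney category.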

Row | Structure (SMILES) | fraction of imaged embryos annotated as normal kidney
1 | CCN(CC)CCNC(=O)COc1ccc(OC)cc1 [Mefexamide hydrochloride] | 0.833
2 | COc1ccc2c(c1)N(C[C@H](C)CN(C)C)c1ccccc1S2 [Methotrimeprazine maleat salt] | 0.909
3 | CCN(CC)CCNC(=O)c1cc(Br)c(N)cc1OC [Bromopride] | 1
4 | Cc1cccc(CN2CCN(C(c3ccccc3)c3ccc(Cl)cc3)CC2)c1 (stereo unspecified) [Meclozine dihydrochloride] | 0.417
5 | CCN(CC)CC#CCOC(=O)C(O)(c1ccccc1)C1CCCCC1 (stereo unspecified) [Oxybutynin chloride] | 1
6 | CN(C)CCCSC(=N)N [Dimaprit dihydrochloride] | 0.75
7 | Cc1cc(-n2c(=O)[nH]c(=O)n(C)c2=O)ccc1Oc1ccc(SC(F)(F)F)cc1 [Toltrazuril] | 0.5
8 | CCOC(=O)[N-]c1c[n+](N2CCOCC2)no1 [Molsidomine] | 0.833
9 | O=C1CN(/N=C/c2ccc(-c3ccc([N+](=O)[O-])cc3)o2)C(=O)N1 [Dantrolene sodium salt] | 0.833
10 | CC[C@H]1OC(=O)C[C@@H](O)[C@H](C)[C@@H](O[C@@H]2O[C@H](C)[C@@H](O[C@H]3C[C@@](C)(O)[C@@H](O)[C@H](C)O3)[C@H](N(C)C)[C@H]2O)[C@@H](CC=O)C[C@@H](C)C(=O)/C=C/C(C)=C/[C@@H]1CO[C@@H]1O[C@H](C)[C@@H](O)[C@@H](OC)[C@H]1OC [Tylosin] | 0.833
11 | CN(C)CCOC(c1ccccc1)c1ccccc1.Cn1c(=O)c2[nH]c(Cl)nc2n(C)c1=O [Dimenhydrinate] | 0.917
